The full ranking holds about 110,000 compounds; the median of “z-score” is about -0.1, and the highest 2% start at about 2. The sample as a whole holds a higher share of the highest values than the screen did. Activity calls are given as the source filed them.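 The calls were made as follows: active = z-score in the third read window above 3 or below -3; inactive = the rest.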
Each compound was assayed against Metabotropic glutamate receptor 8 (Rattus norvegicus) (UniProt P70579) (assay: rat mGluR8 modulators via GIRK flux, primary screen, cell-based, thallium flux, HTS (AID 488969)). Conditions: HEK293 rat mGluR8, GIRK (G protein-gated inwardly rectifying potassium channel) thallium flux, FluoZin2; at 10 µM; stronger effect = higher value; submaximal glutamate (EC20) added with thallium.
Chain of Metabotropic glutamate receptor 8 (Rattus norvegicus) (P70579 whole entry, looked up): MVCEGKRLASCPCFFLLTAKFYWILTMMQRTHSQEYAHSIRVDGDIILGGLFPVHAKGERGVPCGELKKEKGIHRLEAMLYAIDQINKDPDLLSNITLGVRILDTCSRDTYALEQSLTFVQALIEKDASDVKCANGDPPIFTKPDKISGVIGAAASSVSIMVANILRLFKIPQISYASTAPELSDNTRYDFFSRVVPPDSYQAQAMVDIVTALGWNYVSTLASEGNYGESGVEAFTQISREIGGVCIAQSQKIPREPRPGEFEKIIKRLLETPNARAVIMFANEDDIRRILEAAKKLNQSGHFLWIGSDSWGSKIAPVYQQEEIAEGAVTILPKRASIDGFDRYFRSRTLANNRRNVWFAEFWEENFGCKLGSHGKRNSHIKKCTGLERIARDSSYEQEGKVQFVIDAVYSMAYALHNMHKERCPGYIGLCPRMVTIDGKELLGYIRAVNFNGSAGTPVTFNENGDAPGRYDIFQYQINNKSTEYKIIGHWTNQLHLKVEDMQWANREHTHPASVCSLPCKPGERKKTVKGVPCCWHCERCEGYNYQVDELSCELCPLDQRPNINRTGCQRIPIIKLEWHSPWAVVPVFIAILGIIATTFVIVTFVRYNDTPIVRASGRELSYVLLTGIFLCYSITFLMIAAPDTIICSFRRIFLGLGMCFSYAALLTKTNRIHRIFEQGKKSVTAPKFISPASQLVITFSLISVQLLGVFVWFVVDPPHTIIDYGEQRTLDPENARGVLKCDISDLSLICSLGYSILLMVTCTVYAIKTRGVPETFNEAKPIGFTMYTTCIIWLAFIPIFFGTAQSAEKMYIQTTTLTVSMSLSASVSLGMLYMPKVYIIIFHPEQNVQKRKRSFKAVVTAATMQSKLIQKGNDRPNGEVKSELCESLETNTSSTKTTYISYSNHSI

Point of comparison: CCOC(=O)c1ccccc1N1C(=O)CSC1=S, z-score -0.0781. Against it:
- O=C(NCC1CCCO1)c1ccc(CS(=O)(=O)c2c(Cl)cccc2Cl)o1 (stereo not drawn) — higher, -0.0453
- COc1ccccc1-n1c(=O)[nH]c2c(C(N)=O)nc(C3CCCCC3)nc21 — lower, -0.356
- CCN1CCN(C(c2ccc(OC)cc2)C(O)C(=O)c2c[nH]c3ccccc23)CC1 (stereo not drawn) — higher, 0.0792
- C=CCn1c(COc2ccc(Cl)cc2)nnc1SCC(=O)N/N=C/c1cccc(O)c1 — lower, -0.279
- CCOC(=O)c1c(NC(=O)CSc2nncs2)sc(C)c1-c1ccccc1 — lower, -0.117
- COCCn1c(C)cc(C(=O)COC(=O)c2ccc(NC(=O)CC#N)cc2)c1C — lower, -0.449
- Cc1nn(Cc2c(F)c(F)c(F)c(F)c2F)c(C)c1NC(=O)c1ccc(COc2ccccc2Cl)o1 — lower, -0.506
- CC(=O)c1cc2c(cc1NC(=O)CCC1CCCC1)OCO2 — higher, 0.181
- COc1ccc(NC(=O)c2cc(Cl)ccc2NC(=O)c2ccco2)c(OC)c1 — higher, 0.354
- CCN(CC)S(=O)(=O)c1ccc(C(=O)Nc2nnc(C(C)C)s2)cc1 — lower, -0.2
- COc1ccc(S(=O)(=O)NC(C)C(=O)O)cc1 (stereo not drawn) — lower, -0.408
- O=C(OCc1nc2ccccc2s1)C1CCN(S(=O)(=O)c2cccs2)CC1 — higher, 0.023
- CCCn1c(SCC(=O)c2ccc(OC)c(OC)c2)nc2c1c(=O)n(C)c(=O)n2C — lower, -0.237
- COc1ccc(C(=O)Cn2c(Br)nc3c2c(=O)n(C)c(=O)n3C)cc1OC — lower, -0.137
- COc1ccc(-c2nc3c(c(=O)n(C)c(=O)n3C)n2CC2CC(c3ccccc3)=NO2)cc1OC (stereo not drawn) — higher, 2.08
- Cc1cccc(N/C=C/c2onc(C)c2[N+](=O)[O-])c1 — higher, 1.43
- CCN(CC)S(=O)(=O)c1cc(C(=O)OCC(=O)NC2CCCc3ccccc32)ccc1C (stereo not drawn) — lower, -0.154
- COCCn1c(C)cc(C2=NNC(=Nc3ccccc3)SC2)c1C — lower, -0.413
- Cc1ccc(-n2c(N)c(C(=O)NCc3cccnc3)sc2=S)cc1 — higher, 0.285
- COc1cc2c(C(=O)NCc3ccc4c(c3)OCO4)cn(C)c(=O)c2cc1OC — lower, -0.397
- COc1ccc(OC)c(NC(=O)Cn2c(CCC(=O)O)ccc2-c2cccs2)c1 — lower, -0.116
- COc1ccc(S(=O)(=O)N2CCN(C(=O)NCc3ccccc3)CC2)cc1 — higher, -0.0685
- Cc1nn(-c2ccccc2)c2[nH]c(=O)c(CNCc3ccc4c(c3)OCO4)cc12 — lower, -0.638
- CCOc1ccc(NCc2cc3c(C(C)(C)C)nn(-c4ccccc4)c3[nH]c2=O)cc1 — lower, -0.079
- Cc1ccc(OCC(=O)Nc2sc3c(c2C#N)CCC3)cc1C — higher, -0.0369
- COc1cccc(C2CC(c3ccc(F)cc3)Nc3nc(N)nn32)c1 (stereo not drawn) — higher, 0.0383

CCc1ccc(NCc2cc3c(C)nn(-c4ccccc4)c3[nH]c2=O)cc1 was tested, and the z-score was 5.48 (active).
